Source: PubChem
Hits are enriched below; roughly 2.4% of the tested compounds scored in any of these assays.
D2 ag-1: HTS Assay for Allosteric Agonists of the Human D2 Dopamine Receptor: Primary Screen for Agonists; D(2) dopamine receptor (Homo sapiens), P14416; HEK293 T-REx D2 cells, calcium flux agonist mode; activation, % at 2 µM; 340,000 tested, 0.53% active;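 active means activation over 3 SD above normal in the single-dose calcium agonist read, cut at about 30% in these data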; further: 0% is about no effect
Target sequence (P14416 whole entry, looked up): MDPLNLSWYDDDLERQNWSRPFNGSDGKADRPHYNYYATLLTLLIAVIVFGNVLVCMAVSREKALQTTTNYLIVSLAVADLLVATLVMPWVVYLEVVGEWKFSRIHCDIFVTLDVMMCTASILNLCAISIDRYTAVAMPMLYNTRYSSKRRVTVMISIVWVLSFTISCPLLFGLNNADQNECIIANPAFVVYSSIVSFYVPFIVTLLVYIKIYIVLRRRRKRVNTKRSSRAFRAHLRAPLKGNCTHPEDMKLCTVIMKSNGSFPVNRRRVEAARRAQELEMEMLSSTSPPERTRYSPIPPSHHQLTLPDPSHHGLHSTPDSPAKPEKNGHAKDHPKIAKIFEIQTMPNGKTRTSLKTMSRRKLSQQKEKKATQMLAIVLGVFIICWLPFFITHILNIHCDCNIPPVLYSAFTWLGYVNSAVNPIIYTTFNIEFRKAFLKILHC
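Tetracycline-induced HEK293 Trex cells with D2 receptor force-coupled to calcium signaling, plated overnight at 30 C and loaded with no-wash calcium dye. Calcium flux read kinetically for 180 s after compound addition; responses flag agonists.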
D2 PAM-1: Beta-Arrestin HTS for Positive Allosteric Modulators of the Human D2 Dopamine Receptor: Potentiators | D(2) dopamine receptor (Homo sapiens), P14416 | DiscoveRx D2 beta-arrestin cells, luminescence, 90 min; 100% = 57 uM dopamine signal | potentiation, % (test concentration not listed) | 360,000 tested, 0.23% active; in the data active means potentiation above about 50%
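PathHunter beta-arrestin assay in DiscoveRx D2 cells. Compounds were added with an EC20 of dopamine (50 nM final) for 90 min at 37 deg C. Luminescence was read 1 h after detection reagent, with 57 uM dopamine as the EC100 control.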
D2 antagonist: HTS Assay for Allosteric Antagonists of the Human D2 Dopamine Receptor: Primary Screen for Antagonists. HEK293 TREx D2 cells, calcium flux, dopamine EC80. inhibition, % at 10 µM. 340,000 tested, 2% active; in the data active means inhibition above about 30%; inactive means below that, where a call was filed; further: 0% is about no effect
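Tetracycline-induced HEK293 TREx cells expressing D2 receptor forced-coupled to calcium signalling, loaded with no-wash calcium dye. Compounds added and calcium flux read 180 s, then dopamine added at EC80 and read a further 180 s.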
D2 ag-2: Beta-Arrestin HTS for Positive Allosteric Modulators of the Human D2 Dopamine Receptor: Agonists | D(2) dopamine receptor (Homo sapiens), P14416 | 360,000 tested, 0.084% active | activation, % (test concentration not listed) | DiscoveRx PathHunter D2 beta-arrestin, luminescence, 90 min; 100% = 57 uM dopamine signal | AID 624465, 2012; in the data active means activation above about 40%
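Agonist mode: compounds alone added to overnight-plated D2 PathHunter cells for 90 min at 37 C, with 57 uM final dopamine (EC100) defining full response. Beta-arrestin recruitment detected by chemiluminescent reagent, read after 1 h at ambient temperature.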
D2 PAM-2: HTS Assay for Positive Allosteric Modulators of the Human D2 Dopamine Receptor: Primary Screen for Potentiators | 340,000 tested, 0.34% active | HEK293 T-REx D2, calcium flux, EC20 dopamine potentiation | potentiation, % at 10 µM;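 active means potentiation over 3 SD above the plate norm, cut at about 30% in these data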; further: 0% is about no effect
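Tetracycline-induced Hek293 Trex D2 cells, force-coupled to calcium, loaded with no-wash calcium dye. Compound added with 180 s kinetic read for agonism, then EC20 dopamine and a further 180 s read for potentiation.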
Numbers without * were called inactive.

What do the screens show for `CCCNC(=O)C1CCC(Cn2c(=O)c3sccc3n(CC(=O)Nc3ccccc3C)c2=O)CC1` (stereo unspecified)?
D2 ag-1: -0.1; D2 PAM-2: -0.7

How did N#Cc1ccccc1NC(=O)C(=O)NCCc1csc(-c2ccc(F)cc2)n1 do in these assays?
D2 ag-1: 0.0; D2 PAM-2: -6.2

How did CCCCNC(=O)NS(=O)(=O)c1ccc(C)cc1 do in these assays?
D2 ag-1: 0.6; D2 PAM-1: -6.0; D2 antagonist: 33.2*; D2 ag-2: -4.4; D2 PAM-2: 19.6

How did COc1cccc(-c2cc(C(=O)Nc3cc(OC)c(OC)c(OC)c3)no2)c1 do in these assays?
D2 ag-1: -1.9; D2 PAM-1: -5.3; D2 antagonist: 43.7*; D2 ag-2: 0.4; D2 PAM-2: -7.2

Results for COc1ccc(C(=O)NCCC2=CCCCC2)cc1 ?
D2 ag-1: -0.2; D2 PAM-1: -24.1; D2 antagonist: -7.9; D2 ag-2: -6.4; D2 PAM-2: -5.8

How did N#CCCN(C(=O)COC(=O)c1cccc(S(=O)(=O)N2CCCC2)c1)c1ccc(F)cc1 do in these assays?
D2 ag-1: 0.6; D2 PAM-1: -15.2; D2 antagonist: -3.6; D2 ag-2: -1.2; D2 PAM-2: -0.6

How did CN(C1CCCCC1)S(=O)(=O)c1cccc2nsnc12 do in these assays?
D2 ag-1: -1.2; D2 PAM-1: -4.5; D2 antagonist: 31.6*; D2 ag-2: -3.9; D2 PAM-2: -6.0
